Our source for the outcome and AC50 values is PubChem BioAssay (EPA / NIEHS).

Molecules are shown by their SMILES. Records with an inconclusive call do not appear. Calls of active or inactive are those of the source. Rule for the calls, unless noted: active = hit-call score of the fitted dose curve at least 0.9, where 1 is the maximum; inactive = score below 0.9.

Experiment [1] is described as follows: ATG_NFI_CIS: Attagene CIS-FACTORIAL HepG2 Assay for human Nuclear Factor I (NFI) (AID 2282989). Conditions: HepG2 cis-regulatory reporter, NFI response element transcription; actives raise or lower the signal. The method in brief: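 Endogenous TF activity in HepG2 cells transiently transfected with cis-element-driven multiplexed reporter units, read 24 h after dosing. Reporter mRNA quantified by RT-PCR, 6-FAM labelling, HpaI digestion and capillary electrophoresis; bidirectional fit versus DMSO.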

The target in experiment [2] is Myc proto-oncogene protein (Homo sapiens) (UniProt P01106). The experiment can be described thus: ATG_Myc_CIS: Attagene CIS-FACTORIAL HepG2 Assay for human Myelocytomatosis (Myc) Proto-Oncogene Transcription Factor (AID 2282990). Conditions: HepG2, Attagene cis-reporter transcription factor activity; actives raise or lower the signal. A digest of the protocol: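 DMSO-normalised, bidirectionally fitted reporter mRNA signal. HepG2 cells transfected with cis reporter constructs, treated 24 h; transcripts detected by RT-PCR, 6-FAM primer extension and CE.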
Sequence of Myc proto-oncogene protein (Homo sapiens) (P01106 whole entry, looked up): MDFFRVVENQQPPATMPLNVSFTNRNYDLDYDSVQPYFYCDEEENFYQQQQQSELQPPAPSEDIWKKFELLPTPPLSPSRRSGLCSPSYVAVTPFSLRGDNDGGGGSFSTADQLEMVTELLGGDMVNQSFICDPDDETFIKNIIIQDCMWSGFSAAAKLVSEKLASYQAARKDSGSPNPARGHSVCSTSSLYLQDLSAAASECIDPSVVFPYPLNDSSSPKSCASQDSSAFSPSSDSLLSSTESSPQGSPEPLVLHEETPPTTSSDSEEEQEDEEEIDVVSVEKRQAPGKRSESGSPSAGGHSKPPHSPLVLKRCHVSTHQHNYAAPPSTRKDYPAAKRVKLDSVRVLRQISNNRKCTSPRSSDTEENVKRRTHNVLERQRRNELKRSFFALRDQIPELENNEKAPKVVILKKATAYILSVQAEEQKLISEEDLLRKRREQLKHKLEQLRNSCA

Experiment [3] can be described thus: ATG_NF_kB_CIS: Attagene CIS-FACTORIAL HepG2 Assay for human Nuclear Factor Kappa B (NF-kB) (AID 2282991). Conditions: HepG2 Attagene cis-factorial NF-kB reporter mRNA; actives raise or lower the signal. A digest of the protocol:
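Measures mRNA induction of an NF-kB-responsive cis-element reporter in HepG2 cells transfected with multiple reporter units, sampled 24 h post-dosing; quantified by fluorescence after RT-PCR and capillary electrophoresis, fitted for activation or inhibition against DMSO.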

Experiment [4] can be described thus: ATG_NRF2_ARE_CIS: Attagene CIS-FACTORIAL HepG2 Assay for human Nuclear Factor Erythroid 2 Related Factor 2 (NFR2) response to Antioxidant Response Elements (ARE) (AID 2282992).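 For AC50: reporter mRNA level measured by RT-PCR and capillary electrophoresis fluorescence.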 Conditions: HepG2 Attagene ARE/NRF2 reporter, transcription factor activity; actives raise or lower the signal. The method in brief: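 HepG2 cells transiently transfected with multiplexed cis-element reporter constructs, 24 h after chemical dosing; reporter mRNA quantified by RT-PCR, fluorescent primer extension, HpaI digestion and capillary electrophoresis. Bidirectional fit relative to DMSO.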

Experiment [5] can be described thus: ATG_Oct_MLP_CIS: Attagene CIS-FACTORIAL HepG2 Assay for human Octamer-Binding Transcription Factor (Oct) (AID 2282993). Conditions: HepG2 Attagene cis-factorial Oct reporter, mRNA; actives raise or lower the signal. A digest of the protocol: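 HepG2 cells transiently transfected with cis-element-driven reporter transcription units (endogenous TF activity); 24 h compound exposure. Reporter mRNA quantified by RT-PCR, 6-FAM labelling, HpaI digestion and capillary electrophoresis; bidirectional fit versus DMSO baseline.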

In experiment [6] the target is Cellular tumor antigen p53 (Homo sapiens) (UniProt P04637). Description: ATG_p53_CIS: Attagene CIS-FACTORIAL HepG2 Assay for human p53 Transcription Factor (AID 2282994). Conditions: HepG2 p53 cis-element reporter, Attagene mRNA; actives raise or lower the signal. A digest of the protocol: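 HepG2 cells transiently transfected with cis-regulated multiple reporter transcription units, dosed 24 h. Reporter mRNA measured by RT-PCR, 6-FAM primer extension, HpaI digestion and capillary electrophoresis; bidirectional fit relative to DMSO.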
Sequence of Cellular tumor antigen p53 (Homo sapiens) (P04637 whole entry, looked up): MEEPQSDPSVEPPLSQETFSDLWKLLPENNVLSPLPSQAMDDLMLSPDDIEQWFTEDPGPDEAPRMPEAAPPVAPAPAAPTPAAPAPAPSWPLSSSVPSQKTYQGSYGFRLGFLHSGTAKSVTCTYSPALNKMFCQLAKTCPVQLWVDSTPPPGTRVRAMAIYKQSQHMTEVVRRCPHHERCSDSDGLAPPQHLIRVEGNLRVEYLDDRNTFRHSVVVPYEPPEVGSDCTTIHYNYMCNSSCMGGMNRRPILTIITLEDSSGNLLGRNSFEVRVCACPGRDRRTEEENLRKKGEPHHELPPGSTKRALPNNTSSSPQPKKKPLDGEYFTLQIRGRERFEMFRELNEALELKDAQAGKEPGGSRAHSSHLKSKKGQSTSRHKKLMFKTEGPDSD

For experiment [7], the target named is human Peroxisome Proliferator-activated Receptor alpha (PPARa), PPARA (gene 5465) (UniProt Q07869). The experiment can be described thus: ATG_PPARa_TRANS: Attagene TRANS-FACTORIAL HepG2 Assay for human Peroxisome Proliferator-activated Receptor alpha (PPARa) (AID 2283001; active = hit-call score of the fitted dose curve at least 0.9, where 1 is the maximum;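 for AC50: potency for gain of reporter signal over DMSO so agonist or activator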). A digest of the protocol:
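Gain-of-signal endpoint: reporter mRNA induction relative to DMSO, detected by fluorescent RT-PCR and capillary electrophoresis. HepG2 cells transiently carried GAL4-UAS-driven reporter units plus NR-Gal4 fusion; exposure lasted 24 h.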

The target of experiment [8] is Peroxisome proliferator-activated receptor gamma (Homo sapiens) (UniProt P37231). Description: ATG_PPARg_TRANS: Attagene TRANS-FACTORIAL HepG2 Assay for human Peroxisome Proliferator-activated Receptor-gamma (PPARg) (AID 2283007; active = hit-call score of the fitted dose curve at least 0.9, where 1 is the maximum). A digest of the protocol:
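Gain-of-signal endpoint relative to DMSO, derived from reporter mRNA levels quantified by RT-PCR and capillary electrophoresis. Cells were HepG2 transiently expressing a chimeric NR-Gal4 construct with GAL4-UAS reporters, exposed to chemicals for 24 h.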

Experiment [9] addresses Nuclear receptor subfamily 1 group I member 2 (Homo sapiens) (UniProt O75469). The experiment can be described thus: ATG_PXR_TRANS: Attagene TRANS-FACTORIAL HepG2 Assay for human Pregnane X Receptor (PXR) (AID 2283008; active = hit-call score of the fitted dose curve at least 0.9, where 1 is the maximum). A digest of the protocol: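 HepG2 cells transiently transfected with GAL4-UAS reporter units and PXR-Gal4 chimera, exposed 24 h. Reporter mRNA quantified by RT-PCR, fluorescent labelling, HpaI digestion and capillary electrophoresis; gain of signal vs DMSO.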

Experiment [10] concerns the target human RAR-related Orphan Receptor beta (RORb), RORB (gene 6096) (UniProt Q92753). Description: ATG_RORb_TRANS: Attagene TRANS-FACTORIAL HepG2 Assay for human RAR-related Orphan Receptor beta (RORb) (AID 2283010; active = hit-call score of the fitted dose curve at least 0.9, where 1 is the maximum). The method in brief:
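HepG2 cells transiently transfected with GAL4-UAS reporter units expressing chimeric NR-Gal4 protein; reporter mRNA measured 24 h after dosing by RT-PCR, 6-FAM labelling and capillary electrophoresis. Gain-of-signal fitted relative to DMSO baseline.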

The target in experiment [11] is human Retinoic Acid Receptor gamma (RARg), RARG (gene 5916) (UniProt P13631). Description: ATG_RARg_TRANS: Attagene TRANS-FACTORIAL HepG2 Assay for human Retinoic Acid Receptor gamma (RARg) (AID 2283009; active = hit-call score of the fitted dose curve at least 0.9, where 1 is the maximum). A digest of the protocol:
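HepG2 transiently transfected with GAL4-UAS reporter units and chimeric NR-Gal4 constructs; 24 h compound exposure. Reporter mRNA quantified by RT-PCR, FAM labeling, HpaI digestion and capillary electrophoresis; gain-of-signal versus DMSO.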

Experiment [12] addresses human Peroxisome Proliferator-activated Receptor delta (PPARd), PPARD (gene 5467) (UniProt Q03181). The experiment can be described thus: ATG_PPARd_TRANS: Attagene TRANS-FACTORIAL HepG2 Assay for human Peroxisome Proliferator-activated Receptor delta (PPARd) (AID 2283002; active = hit-call score of the fitted dose curve at least 0.9, where 1 is the maximum). A digest of the protocol:
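Measured quantity: GAL4-UAS reporter transcript induction in HepG2 after 24 h chemical dosing, with NR-Gal4 chimeras supplied by transient transfection. Detection by RT-PCR and capillary electrophoresis; upward fit against DMSO.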

In experiment [13] the target is human Retinoic Acid Receptor beta (RARb), RARB (gene 5915) (UniProt P10826). The experiment can be described thus: ATG_RARb_TRANS: Attagene TRANS-FACTORIAL HepG2 Assay for human Retinoic Acid Receptor beta (AID 2283004; active = hit-call score of the fitted dose curve at least 0.9, where 1 is the maximum). The method in brief:
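HepG2, transient MRTU transfection, NR–Gal4 chimera, 24 h treatment; RT-PCR plus CE fluorescence detection of reporter mRNA; gain of signal vs DMSO.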

Experiment [14] addresses Retinoic acid receptor alpha (Homo sapiens) (UniProt P10276). The experiment can be described thus: ATG_RARa_TRANS: Attagene TRANS-FACTORIAL HepG2 Assay for human Retinoic Acid Receptor alpha (RARa) (AID 2283005; active = hit-call score of the fitted dose curve at least 0.9, where 1 is the maximum). A digest of the protocol:
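HepG2 cells transiently transfected with multiple reporter units expressing chimeric RARα-GAL4 fusion, with GAL4-UAS-driven reporters. After 24 h compound exposure, reporter mRNA induction quantified by RT-PCR and capillary electrophoresis with fluorescent labeling; gain-of-signal fitted relative to DMSO control.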

Sequence of human Retinoic Acid Receptor gamma (RARg), RARG (gene 5916) (P13631 whole entry, looked up, the tested form may be a part): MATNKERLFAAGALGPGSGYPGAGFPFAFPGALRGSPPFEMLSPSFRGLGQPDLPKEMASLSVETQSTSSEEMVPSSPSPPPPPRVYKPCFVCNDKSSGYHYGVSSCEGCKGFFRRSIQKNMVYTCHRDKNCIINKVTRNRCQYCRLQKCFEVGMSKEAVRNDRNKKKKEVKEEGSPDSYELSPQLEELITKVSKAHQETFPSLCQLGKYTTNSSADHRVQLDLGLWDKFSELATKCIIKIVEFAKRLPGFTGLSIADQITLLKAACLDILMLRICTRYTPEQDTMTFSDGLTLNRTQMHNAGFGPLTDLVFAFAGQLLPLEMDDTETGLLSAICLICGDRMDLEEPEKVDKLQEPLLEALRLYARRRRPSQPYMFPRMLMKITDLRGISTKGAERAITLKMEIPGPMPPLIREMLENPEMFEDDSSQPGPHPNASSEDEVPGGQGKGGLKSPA
Sequence of human RAR-related Orphan Receptor beta (RORb), RORB (gene 6096) (Q92753 whole entry, looked up, the tested form may be a part): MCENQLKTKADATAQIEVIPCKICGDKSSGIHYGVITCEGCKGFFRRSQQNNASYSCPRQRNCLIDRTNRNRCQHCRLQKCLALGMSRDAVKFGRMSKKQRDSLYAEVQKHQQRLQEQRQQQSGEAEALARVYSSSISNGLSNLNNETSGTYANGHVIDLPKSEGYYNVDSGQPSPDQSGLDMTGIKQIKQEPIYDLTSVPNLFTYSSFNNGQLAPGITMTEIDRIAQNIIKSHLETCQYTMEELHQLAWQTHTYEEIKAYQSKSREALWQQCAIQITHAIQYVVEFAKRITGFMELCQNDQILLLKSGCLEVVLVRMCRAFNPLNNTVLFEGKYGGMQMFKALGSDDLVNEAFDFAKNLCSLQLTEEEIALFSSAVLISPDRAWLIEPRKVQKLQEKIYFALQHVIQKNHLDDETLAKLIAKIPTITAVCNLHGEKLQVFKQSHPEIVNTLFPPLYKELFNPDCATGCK
Sequence of human Retinoic Acid Receptor beta (RARb), RARB (gene 5915) (P10826 whole entry, looked up, the tested form may be a part): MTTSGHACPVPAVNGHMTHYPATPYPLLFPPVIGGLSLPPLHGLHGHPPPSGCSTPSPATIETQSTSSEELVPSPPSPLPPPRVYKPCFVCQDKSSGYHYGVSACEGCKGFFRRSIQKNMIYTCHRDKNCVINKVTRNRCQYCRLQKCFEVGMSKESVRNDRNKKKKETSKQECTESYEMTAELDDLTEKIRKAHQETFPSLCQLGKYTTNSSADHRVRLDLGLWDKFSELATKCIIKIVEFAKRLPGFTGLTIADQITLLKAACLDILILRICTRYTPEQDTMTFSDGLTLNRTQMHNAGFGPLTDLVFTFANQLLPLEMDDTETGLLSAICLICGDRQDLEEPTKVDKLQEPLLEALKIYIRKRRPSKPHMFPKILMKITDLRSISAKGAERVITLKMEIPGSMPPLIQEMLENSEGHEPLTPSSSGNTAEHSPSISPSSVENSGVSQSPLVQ
Sequence of human Peroxisome Proliferator-activated Receptor delta (PPARd), PPARD (gene 5467) (Q03181 whole entry, looked up, the tested form may be a part): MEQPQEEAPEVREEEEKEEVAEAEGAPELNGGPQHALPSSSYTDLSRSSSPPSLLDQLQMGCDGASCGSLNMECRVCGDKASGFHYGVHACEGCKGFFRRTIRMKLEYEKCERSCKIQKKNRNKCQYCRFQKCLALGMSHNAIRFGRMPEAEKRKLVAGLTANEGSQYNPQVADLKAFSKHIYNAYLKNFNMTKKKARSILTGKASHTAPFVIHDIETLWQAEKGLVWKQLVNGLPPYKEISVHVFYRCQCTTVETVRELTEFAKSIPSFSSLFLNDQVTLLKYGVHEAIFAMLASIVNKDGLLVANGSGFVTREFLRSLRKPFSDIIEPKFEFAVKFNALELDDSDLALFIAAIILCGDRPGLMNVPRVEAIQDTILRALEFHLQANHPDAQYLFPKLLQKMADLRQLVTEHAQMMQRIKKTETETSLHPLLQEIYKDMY
Sequence of human Peroxisome Proliferator-activated Receptor alpha (PPARa), PPARA (gene 5465) (Q07869 whole entry, looked up, the tested form may be a part): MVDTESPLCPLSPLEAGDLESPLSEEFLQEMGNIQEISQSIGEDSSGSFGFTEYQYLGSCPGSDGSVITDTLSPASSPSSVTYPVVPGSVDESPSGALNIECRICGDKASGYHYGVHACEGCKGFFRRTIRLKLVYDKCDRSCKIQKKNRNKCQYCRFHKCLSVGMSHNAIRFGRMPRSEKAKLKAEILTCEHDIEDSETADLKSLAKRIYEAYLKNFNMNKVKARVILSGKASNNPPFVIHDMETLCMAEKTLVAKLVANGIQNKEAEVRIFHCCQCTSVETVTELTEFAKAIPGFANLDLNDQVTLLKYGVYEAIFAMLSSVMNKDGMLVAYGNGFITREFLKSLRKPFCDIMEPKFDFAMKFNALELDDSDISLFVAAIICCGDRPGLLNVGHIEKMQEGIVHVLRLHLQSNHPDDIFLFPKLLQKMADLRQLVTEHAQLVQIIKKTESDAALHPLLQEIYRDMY
Sequence of Peroxisome proliferator-activated receptor gamma (Homo sapiens) (P37231 whole entry, looked up, the tested form may be a part): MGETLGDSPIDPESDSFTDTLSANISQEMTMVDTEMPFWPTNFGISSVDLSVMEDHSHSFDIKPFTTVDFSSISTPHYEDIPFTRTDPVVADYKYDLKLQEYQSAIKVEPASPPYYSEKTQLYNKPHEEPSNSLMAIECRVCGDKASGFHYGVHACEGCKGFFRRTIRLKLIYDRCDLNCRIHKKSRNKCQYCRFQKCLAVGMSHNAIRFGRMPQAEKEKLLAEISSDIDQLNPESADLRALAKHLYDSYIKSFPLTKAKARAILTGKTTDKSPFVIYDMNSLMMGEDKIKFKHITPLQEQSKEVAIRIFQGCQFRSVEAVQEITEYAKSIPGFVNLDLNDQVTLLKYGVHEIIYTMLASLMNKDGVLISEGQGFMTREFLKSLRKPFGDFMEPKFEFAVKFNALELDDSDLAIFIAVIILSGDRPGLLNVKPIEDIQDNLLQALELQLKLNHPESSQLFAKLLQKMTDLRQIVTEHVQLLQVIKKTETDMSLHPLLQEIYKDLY
Sequence of Nuclear receptor subfamily 1 group I member 2 (Homo sapiens) (O75469 whole entry, looked up, the tested form may be a part): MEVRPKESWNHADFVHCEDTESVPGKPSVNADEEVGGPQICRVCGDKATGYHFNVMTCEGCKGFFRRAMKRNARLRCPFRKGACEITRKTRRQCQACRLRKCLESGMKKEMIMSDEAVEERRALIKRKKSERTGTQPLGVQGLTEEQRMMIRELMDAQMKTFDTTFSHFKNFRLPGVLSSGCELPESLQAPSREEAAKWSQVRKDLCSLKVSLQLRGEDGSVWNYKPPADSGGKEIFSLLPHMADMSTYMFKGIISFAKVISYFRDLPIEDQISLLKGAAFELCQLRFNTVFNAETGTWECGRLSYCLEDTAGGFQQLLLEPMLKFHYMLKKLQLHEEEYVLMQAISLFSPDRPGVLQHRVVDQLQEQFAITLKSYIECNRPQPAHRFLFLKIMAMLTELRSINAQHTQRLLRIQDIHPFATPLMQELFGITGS
Sequence of Retinoic acid receptor alpha (Homo sapiens) (P10276 whole entry, looked up, the tested form may be a part): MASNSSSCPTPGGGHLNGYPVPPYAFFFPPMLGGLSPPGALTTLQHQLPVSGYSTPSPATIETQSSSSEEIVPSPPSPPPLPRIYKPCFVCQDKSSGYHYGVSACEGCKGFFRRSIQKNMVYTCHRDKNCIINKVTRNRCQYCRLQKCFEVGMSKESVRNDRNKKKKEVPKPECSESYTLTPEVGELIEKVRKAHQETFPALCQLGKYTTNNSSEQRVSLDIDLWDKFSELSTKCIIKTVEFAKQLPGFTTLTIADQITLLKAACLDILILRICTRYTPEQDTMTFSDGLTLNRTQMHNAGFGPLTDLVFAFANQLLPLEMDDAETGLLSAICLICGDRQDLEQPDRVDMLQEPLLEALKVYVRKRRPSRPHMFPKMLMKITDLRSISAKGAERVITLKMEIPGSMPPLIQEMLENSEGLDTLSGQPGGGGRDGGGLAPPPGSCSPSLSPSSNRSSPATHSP

On to `CCN(CCC#N)c1ccc(N=Nc2ccc([N+](=O)[O-])cc2)cc1`, for which the compound was called inactive in experiment [1], in experiment [2], in [3], in [5], in experiment [6] and in [7]. In addition, the result in [8], in experiment [9] and in [10] was inactive. The AC50 (commonly the midpoint of the concentration-response curve, whichever way the signal moves) in experiment [4] is 64.7 µM (active).

Take `CCCCCCCCCC(C)C=O` (stereo unspecified): the compound was called inactive in experiment [1], in [2], in [3], in [5], in experiment [6] and in experiment [9]. The compound was called inactive in experiment [11]. The AC50 in [4] is 100 µM (active); in [7], 27.5 µM (active); in experiment [8], 18.5 µM (active).

Take `COc1ccc(CCC(C)=O)cc1`: the compound was called inactive in [1], in experiment [2], in [3], in [4], in experiment [5] and in experiment [6]. The call in experiment [7], in [8], in experiment [9] and in [10] was inactive.

As to `ON=C1CCCCC1`, the compound was called inactive in [1], in [2], in experiment [3], in experiment [4], in [5] and in [6]. Besides, the outcome in experiment [7] and in [10] was inactive.

Consider `CCOC(=O)CN`, for which the call in experiment [1], in experiment [2], in [3], in experiment [4], in [5] and in experiment [6] was inactive. In addition, the call in experiment [12], in experiment [13], in experiment [8], in experiment [11] and in experiment [10] was inactive.

For `C=COCCOCCOC=C`, the result in [1], in experiment [2], in experiment [3], in [4], in experiment [5] and in experiment [6] was inactive. Besides, the call in experiment [12] and in experiment [8] was inactive.

On to `C=C(C#N)C(=O)OCC`, for which the compound was called inactive in [1], in [2], in [4], in experiment [5], in experiment [7] and in experiment [8]. Moreover, the outcome in experiment [9] was inactive. For the same compound, the AC50 in [3] was 100 µM (active); in experiment [6], 80 µM (active).

For the compound `CC(=O)O[C@@H]1C[C@@H]2CC[C@@]1(C)C2(C)C`, the compound was called inactive in experiment [1], in experiment [2], in experiment [3], in [4], in experiment [5] and in experiment [6]. In addition, the compound was called inactive in [7], in experiment [14], in experiment [9] and in experiment [11].

Regarding `CC(=O)O[C@@H]1CC2CCC1(C)C2(C)C` (stereo partly specified), the compound was classed as inactive in experiment [1], in [2], in experiment [3], in experiment [4], in experiment [5] and in experiment [6]. Besides, the compound was called inactive in experiment [7], in [8], in experiment [11] and in [10].

Regarding `ClC(c1ccccc1)(c1ccccc1)c1ccccc1`, the compound was classed as inactive in experiment [1], in [2], in [3], in [4], in experiment [5] and in experiment [6]. Also, the call in experiment [12], in experiment [13] and in [11] was inactive. In experiment [9], the AC50 is 2.2 µM (active).

For `O=C(Nc1ccc([N+](=O)[O-])cc1)Nc1ccc([N+](=O)[O-])cc1` (tested in a mixture with another compound), the result in experiment [1], in [2], in experiment [3], in experiment [4], in experiment [5] and in [6] was inactive. Moreover, the result in [7], in experiment [8], in [9] and in experiment [11] was inactive.

On to `CCCCCCCC(=O)OCCCCCC`, for which the outcome in experiment [1], in [2], in [3], in experiment [4], in experiment [5] and in [6] was inactive. Also, the outcome in [12], in experiment [13], in experiment [14], in experiment [8] and in [11] was inactive.

Regarding `Nc1ccc(Cl)c([N+](=O)[O-])c1`, the outcome in [1], in experiment [2], in experiment [3], in experiment [4], in experiment [5] and in experiment [6] was inactive. Moreover, the outcome in experiment [7], in experiment [8] and in [9] was inactive.

With `CC=Cc1ccc(OC)c(OC)c1`, the outcome in experiment [1], in [2], in experiment [3], in experiment [4], in experiment [5] and in experiment [6] was inactive. Moreover, the call in experiment [7] and in experiment [8] was inactive. For the same compound, the AC50 in experiment [9] was 27.6 µM (active).

Take `CC1C2CC(CC2C2CCCC(O)C2)C1(C)C` (stereo unspecified): the call in [1], in experiment [2], in experiment [3], in experiment [4], in experiment [5] and in [6] was inactive. Also, the outcome in [12], in [8] and in [11] was inactive. Besides, the AC50 in [9] was 14.3 µM (active).

In the case of `OCCOCCN1CCN(C2=Nc3ccccc3Sc3ccccc32)CC1`, the compound was called inactive in experiment [1], in [2], in [3], in experiment [5] and in experiment [11]. For the same compound, the AC50 in experiment [4] is 176 µM (active); in [6], 75.8 µM (active); in experiment [9], 5.77 µM (active).

As for `C=CCOC(=O)CCCCCC`, the result in [1], in experiment [2], in experiment [3], in experiment [4], in experiment [5] and in experiment [6] was inactive. In addition, the outcome in experiment [12], in [8], in experiment [9] and in experiment [10] was inactive.

As to `CC(C)(C)C1=CC(=O)C(C(C)(C)C)=CC1=O`, the compound was classed as inactive in experiment [1], in [5] and in experiment [12]. Also, the AC50 is 77.3 µM (active) in [2]; 50 µM (active) in [3]; 13.7 µM (active) in [4]; 30.5 µM (active) in experiment [6]; 50 µM (active) in [8]; 5.78 µM (active) in experiment [9].

For `O=C1NC2NC(=O)NC2N1` (stereo unspecified), the compound was called inactive in experiment [1], in [2], in experiment [3], in experiment [4], in experiment [6] and in [12]. The outcome in [8] and in [10] was inactive. For the same compound, in experiment [5], the AC50 was 0.167 µM (active).
